Assay [1] can be described thus: cAMP Responsive Elements (CRE) small molecule antagonists, cell-based qHTS assay: qHTS cell viability counter screen (AID 2060913). Also: nearly all actives have a fitted effect of over 40% in size. In a few lines: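 HEK293T CRE-bla, 2,000 cells/well, 18 h preincubation; cpd in DMSO + NKH477 0.25 uM final, 3 h 37 C/5% CO2; LiveBLAzer 2 h RT, then CellTiter-Glo 30 min RT, luminescence.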
(In qHTS, concentration-response curves come from the screen itself.)

Assay [2] can be described thus: cAMP Responsive Elements (CRE) small molecule agonists, cell-based qHTS assay: qHTS cell viability counter screen (AID 2060914).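 Also: viability read after 3 h of compound exposure; nearly all actives have a fitted effect of over 50% in size.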 In a few lines:
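CRE-bla HEK293T cells in 10% dialyzed FBS medium were exposed to compounds for 3 h at 37C after 18 h plating. CellTiter-Glo was then added in the same wells, and luminescence was read after 30 min at room temperature.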

Records with an inconclusive call do not appear. Unmarked numbers belong to inactive results. Active and inactive are the calls of the source. Calls follow the shape of the dose curve; as a rule, active = well fitted cell-killing curve with a large enough effect in the repeat runs; inconclusive = weak or mixed curves, or effect the other way; inactive = flat fitted curve, though single readings scatter.
Potency is read from the fitted curve at half-maximal effect.

Consider `CCC(=O)OC/C=C/c1ccccc1`, for which the Potency entry in assay [1] and in assay [2] was “inactive” each time.

For the molecule `C=C(C)C(=O)OCC(O)COc1ccc(C(C)(C)c2ccc(OCC(O)COC(=O)C(=C)C)cc2)cc1` (stereo not drawn), the Potency in assay [1] and in assay [2] was 61.1 µM (active) in each case.

For `CC(C)C(=O)OCc1cccc(OC(=O)[C@@H]2N3C(=O)[C@@H](NC(=O)Cc4ccccc4)[C@H]3SC2(C)C)c1`, the Potency result in assay [1] and in assay [2] was “inactive” in each case.

In the case of `CCOc1ccc2nc3cc(N)ccc3c(N)c2c1`, the Potency result in assay [1] and in assay [2] was “inactive” in each case.

Turning to `COc1cccc(O)c1O`, the Potency entry in assay [1] and in assay [2] was “inactive” throughout.

On to `COc1cc(CNC(=O)CCCC/C=C/C(C)C)ccc1O`, for which the Potency result in assay [1] and in assay [2] was “inactive” in each case.

Consider `NCc1ccc(S(N)(=O)=O)cc1`, for which the Potency result in assay [1] and in assay [2] was “inactive” in each case.

As to `CCOC(=O)CC(CC(=O)OCC)(OC(C)=O)C(=O)OCC`, the Potency result in assay [1] and in assay [2] was “inactive” in each case.

Consider `CC(C)(C)c1cc(CCC(=O)OCC(COC(=O)CCc2cc(C(C)(C)C)c(O)c(C(C)(C)C)c2)(COC(=O)CCc2cc(C(C)(C)C)c(O)c(C(C)(C)C)c2)COC(=O)CCc2cc(C(C)(C)C)c(O)c(C(C)(C)C)c2)cc(C(C)(C)C)c1O`, for which the Potency entry in assay [1] and in assay [2] was “inactive” throughout.

Consider `Cc1ccc(C(=O)O)cc1`, for which the Potency result in assay [1] and in assay [2] was “inactive” in each case.

Take `CC(C)(C)C1CCCCC1=O` (stereo not drawn): the Potency entry in assay [1] and in assay [2] was “inactive” each time.

As for `CN1CCN(c2c(F)cc3c(=O)c(C(=O)O)cn4c3c2SCC4)CC1`, the Potency entry in assay [1] and in assay [2] was “inactive” each time.

As for `C[C@]12CCC(=O)C=C1CC[C@@H]1[C@@H]2[C@@H](O)C[C@@]2(C)[C@H]1CC[C@]2(O)C(=O)COC(=O)CCC(=O)O`, the Potency entry in assay [1] and in assay [2] was “inactive” each time.

Regarding `CC1(C)S[C@@H]2[C@H](NC(=O)Cc3ccccc3)C(=O)N2[C@H]1C(=O)O` (tested in a mixture with another compound), the Potency entry in assay [1] and in assay [2] was “inactive” in each case.

Turning to `O=C[C@H](O)[C@H](O)[C@H](O)CO`, the Potency entry in assay [1] and in assay [2] was “inactive” throughout.

On to `Nc1cc(C(Cl)=C(Cl)Cl)c(S(N)(=O)=O)cc1S(N)(=O)=O`, for which the Potency entry in assay [1] and in assay [2] was “inactive” throughout.

Take `C/C=C/C(=O)N(CC)c1ccccc1C`: the Potency entry in assay [1] and in assay [2] was “inactive” in each case.

Turning to `CC(C)(C)NC(=O)[C@H]1CC[C@H]2[C@@H]3CC[C@H]4NC(=O)C=C[C@]4(C)[C@H]3CC[C@]12C`, the Potency entry in assay [1] and in assay [2] was “inactive” in each case.

In the case of `Cc1ncc(CO)c(CO)c1O`, the Potency result in assay [1] and in assay [2] was “inactive” each time.

For the molecule `O=S(=O)(O)SSS(=O)(=O)O`, the Potency result in assay [1] and in assay [2] was “inactive” each time.

As to `OCc1ccccc1`, the Potency entry in assay [1] and in assay [2] was “inactive” each time.

Turning to `CCCCOC(=O)C(C)CC` (stereo not drawn), the Potency entry in assay [1] and in assay [2] was “inactive” throughout.

On to `CCCCCCCCCCCCCCCCCCOCC(O)CO` (stereo not drawn), for which the Potency result in assay [1] and in assay [2] was “inactive” in each case.

With `Cc1oc2c(NC(=O)c3c(Cl)cccc3Cl)cccc2c1C(C)(C)O`, the Potency entry in assay [1] and in assay [2] was “inactive” throughout.

Turning to `CC(C)=CC=O`, the Potency result in assay [1] and in assay [2] was “inactive” each time.

On to `CC(C)(O)Cc1ccccc1`, for which the Potency result in assay [1] and in assay [2] was “inactive” in each case.

Consider `Nc1c(CC(=O)O)cccc1C(=O)c1ccc(Br)cc1`, for which the Potency result in assay [1] and in assay [2] was “inactive” each time.

`C[C@H](NC(CCc1ccccc1)C(=O)O)C(=O)N1CCC[C@H]1C(=O)O` (stereo partly drawn): the Potency entry in assay [1] and in assay [2] was “inactive” throughout.

In the case of `c1ccc(Oc2ccccc2)cc1`, the Potency entry in assay [1] and in assay [2] was “inactive” each time.

Turning to `Cc1ccc(C)c(S(=O)(=O)O)c1`, the Potency entry in assay [1] and in assay [2] was “inactive” in each case.

On to `C=C(C)C(=O)OCCCCCCCCCCCC`, for which the Potency result in assay [1] and in assay [2] was “inactive” each time.

With `Nc1nc(Cl)nc2c1ncn2[C@H]1C[C@H](O)[C@@H](CO)O1`, the Potency result in assay [1] and in assay [2] was “inactive” throughout.

Turning to `O=c1c(O)c(O)c1=O`, the Potency entry in assay [1] and in assay [2] was “inactive” in each case.

In the case of `OCc1ccc(Cl)cc1Cl`, the Potency result in assay [1] and in assay [2] was “inactive” each time.

Turning to `Cc1cc(Cl)c(C)cc1Cl`, the Potency result in assay [1] and in assay [2] was “inactive” in each case.

For the molecule `CCCCOCC(C)OCC(C)O` (stereo not drawn), the Potency entry in assay [1] and in assay [2] was “inactive” each time.

On to `CCCCCCCC(=O)O`, for which the Potency entry in assay [1] and in assay [2] was “inactive” in each case.

Turning to `C=COCC(C)C`, the Potency entry in assay [1] and in assay [2] was “inactive” in each case.

As for `CN1C(=O)N(c2ccccc2Br)Cc2cnc(Nc3ccc4c(c3)OCC(CO)O4)nc21` (stereo not drawn), the Potency result in assay [1] and in assay [2] was “inactive” throughout.

In the case of `C=CC(=O)OCC(CO)(COCC(COC(=O)C=C)(COC(=O)C=C)COC(=O)C=C)COC(=O)C=C`, the Potency in assay [1] is 30.3 µM (active); in assay [2], 42.7 µM (active).

As for `CC/C(C)=N/O`, the Potency result in assay [1] and in assay [2] was “inactive” in each case.

Turning to `CN(C)CCOCCN(C)C`, the Potency result in assay [1] and in assay [2] was “inactive” in each case.

For the molecule `CC[N+]1(CC)CCC(=C(c2ccccc2)c2ccccc2)C1C` (stereo not drawn), the Potency entry in assay [1] and in assay [2] was “inactive” each time.

Take `CC(C)CNCC(C)C`: the Potency result in assay [1] and in assay [2] was “inactive” each time.

Turning to `CC(C)C1=CC2=CC[C@@H]3[C@](C)(CCC[C@@]3(C)C(=O)O)[C@H]2CC1`, the Potency entry in assay [1] and in assay [2] was “inactive” throughout.

Take `C/C(C=O)=C\c1ccccc1`: the Potency result in assay [1] and in assay [2] was “inactive” each time.

For `CCCCN(CCCC)CCCOC(=O)c1ccc(N)cc1`, the Potency result in assay [1] and in assay [2] was “inactive” in each case.

With `Nc1cc(S(=O)(=O)O)ccc1S(=O)(=O)O`, the Potency result in assay [1] and in assay [2] was “inactive” throughout.

For the molecule `CN(C)CCN(C)CCO`, the Potency result in assay [1] and in assay [2] was “inactive” each time.

In the case of `NC(N)=NC(=O)c1nc(Cl)c(N)nc1N`, the Potency entry in assay [1] and in assay [2] was “inactive” throughout.

With `CCCC(=O)OC(C)(C)Cc1ccccc1`, the Potency entry in assay [1] and in assay [2] was “inactive” in each case.

In the case of `CCC/C=C/CO`, the Potency result in assay [1] and in assay [2] was “inactive” throughout.

As for `OC1CCCCCCCCCCC1`, the Potency result in assay [1] and in assay [2] was “inactive” in each case.

For the molecule `CCNc1nc(NC(C)(C)C)nc(OC)n1`, the Potency result in assay [1] and in assay [2] was “inactive” in each case.
